Counter-ions that a name gives are not always drawn. ± gives the standard deviation of the averaged measurements.
Key:
[1] = tested on: Saccharomyces cerevisiae BY4741 SeMeCo community; assay: mean cell size (pixel area) (pixels); higher = larger cells; conditions: 10 µM; 24 h; SM minimal medium
Summary of the method: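 Harmony analysis of automated confocal images of paraformaldehyde-fixed yeast gave the mean cell pixel area per well. The yeast was a Saccharomyces cerevisiae BY4741 community carrying four plasmids, each with a fluorescent marker and each complementing one auxotrophy, incubated for 24 h in SM medium containing drug at a final 10 µM in 384-well plates. Results are averaged over 3 replicates. Same SeMeCo high-content imaging drug screen: Selleck FDA-approved drugs at 10 µM, 24 h in SM medium, 384-well plates, 3 replicates.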

[2] = tested on: Saccharomyces cerevisiae BY4741 SeMeCo community; assay: z-score of prototroph abundance vs DMSO median; higher = larger share of this subpopulation than in DMSO controls; conditions: 10 µM; 24 h; SM minimal medium; subpopulation (auxotrophy): Prototroph
Summary of the method: (§1)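 A Saccharomyces cerevisiae BY4741 community carried four plasmids, each restoring one auxotrophy and encoding a distinct fluorescent protein. It was pre-grown overnight to OD600 1.0, diluted to 0.3, and 70 µl was added to 384-well plates acoustically predosed with library drugs (10 µM final), then grown 24 h in minimal SM medium. Cells were paraformaldehyde-fixed and imaged by automated confocal microscopy, with single-auxotroph fluorescent strains setting thresholds and autofluorescence correction. Each subpopulation's abundance was scored as a z-score against the vehicle-well median.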

[3] = tested on: Saccharomyces cerevisiae BY4741 SeMeCo community; assay: z-score of subpopulation abundance vs DMSO median, subpopulation auxotrophic for M; higher = larger share of this subpopulation than in DMSO controls; conditions: 10 µM; 24 h; SM minimal medium; subpopulation (auxotrophy): M
Summary of the method: as §1

[4] = tested on: Saccharomyces cerevisiae BY4741 SeMeCo community; assay: z-score of subpopulation abundance vs DMSO median, subpopulation auxotrophic for L; higher = larger share of this subpopulation than in DMSO controls; conditions: 10 µM; 24 h; SM minimal medium; subpopulation (auxotrophy): L
Summary of the method: as §1

[5] = tested on: Saccharomyces cerevisiae BY4741 SeMeCo community; assay: z-score of subpopulation abundance vs DMSO median, subpopulation auxotrophic for LU; higher = larger share of this subpopulation than in DMSO controls; conditions: 10 µM; 24 h; SM minimal medium; subpopulation (auxotrophy): LU
Summary of the method: as §1

[6] = tested on: Saccharomyces cerevisiae BY4741 SeMeCo community; assay: z-score of subpopulation abundance vs DMSO median, subpopulation auxotrophic for LM; higher = larger share of this subpopulation than in DMSO controls; conditions: 10 µM; 24 h; SM minimal medium; subpopulation (auxotrophy): LM
Summary of the method: as §1

[7] = tested on: Saccharomyces cerevisiae BY4741 SeMeCo community; assay: z-score of subpopulation abundance vs DMSO median, subpopulation auxotrophic for HM; higher = larger share of this subpopulation than in DMSO controls; conditions: 10 µM; 24 h; SM minimal medium; subpopulation (auxotrophy): HM
Summary of the method: as §1

[8] = tested on: Saccharomyces cerevisiae BY4741 SeMeCo community; assay: z-score of subpopulation abundance vs DMSO median, subpopulation auxotrophic for HU; higher = larger share of this subpopulation than in DMSO controls; conditions: 10 µM; 24 h; SM minimal medium; subpopulation (auxotrophy): HU
Summary of the method: as §1

[9] = tested on: Saccharomyces cerevisiae BY4741 SeMeCo community; assay: z-score of subpopulation abundance vs DMSO median, subpopulation auxotrophic for UM; higher = larger share of this subpopulation than in DMSO controls; conditions: 10 µM; 24 h; SM minimal medium; subpopulation (auxotrophy): UM
Summary of the method: as §1

[10] = tested on: Saccharomyces cerevisiae BY4741 SeMeCo community; assay: z-score of subpopulation abundance vs DMSO median, subpopulation auxotrophic for HL; higher = larger share of this subpopulation than in DMSO controls; conditions: 10 µM; 24 h; SM minimal medium; subpopulation (auxotrophy): HL
Summary of the method: as §1

[11] = tested on: Saccharomyces cerevisiae BY4741 SeMeCo community; assay: z-score of subpopulation abundance vs DMSO median, subpopulation auxotrophic for HLU; higher = larger share of this subpopulation than in DMSO controls; conditions: 10 µM; 24 h; SM minimal medium; subpopulation (auxotrophy): HLU
Summary of the method: as §1

[12] = tested on: Saccharomyces cerevisiae BY4741 SeMeCo community; assay: z-score of subpopulation abundance vs DMSO median, subpopulation auxotrophic for HUM; higher = larger share of this subpopulation than in DMSO controls; conditions: 10 µM; 24 h; SM minimal medium; subpopulation (auxotrophy): HUM
Summary of the method: as §1

[13] = tested on: Saccharomyces cerevisiae BY4741 SeMeCo community; assay: z-score of subpopulation abundance vs DMSO median, subpopulation auxotrophic for LUM; higher = larger share of this subpopulation than in DMSO controls; conditions: 10 µM; 24 h; SM minimal medium; subpopulation (auxotrophy): LUM
Summary of the method: as §1

[14] = tested on: Saccharomyces cerevisiae BY4741 SeMeCo community; assay: z-score of subpopulation abundance vs DMSO median, subpopulation auxotrophic for U; higher = larger share of this subpopulation than in DMSO controls; conditions: 10 µM; 24 h; SM minimal medium; subpopulation (auxotrophy): U
Summary of the method: as §1

[15] = tested on: Saccharomyces cerevisiae BY4741 SeMeCo community; assay: z-score of subpopulation abundance vs DMSO median, subpopulation auxotrophic for H; higher = larger share of this subpopulation than in DMSO controls; conditions: 10 µM; 24 h; SM minimal medium; subpopulation (auxotrophy): H
Summary of the method: as §1

[16] = tested on: Saccharomyces cerevisiae BY4741 SeMeCo community; assay: z-score of subpopulation abundance vs DMSO median, subpopulation auxotrophic for HLUM; higher = larger share of this subpopulation than in DMSO controls; conditions: 10 µM; 24 h; SM minimal medium; subpopulation (auxotrophy): HLUM
Summary of the method: as §1

Compound	mean cell size [1]	z-score of prototroph abundance [2]	z-score of subpopulation abundance [3]	z-score of subpopulation abundance [4]	z-score of subpopulation abundance [5]	z-score of subpopulation abundance [6]	z-score of subpopulation abundance [7]	z-score of subpopulation abundance [8]	z-score of subpopulation abundance [9]	z-score of subpopulation abundance [10]	z-score of subpopulation abundance [11]	z-score of subpopulation abundance [12]	z-score of subpopulation abundance [13]	z-score of subpopulation abundance [14]	z-score of subpopulation abundance [15]	z-score of subpopulation abundance [16]
COc1ccc(CNc2nc(N3CCC[C@H]3CO)ncc2C(=O)NCc2ncccn2)cc1Cl [Avanafil]	12.5 ± 0.16	-0.15	0.21	-0.77	-0.03	-0.5	0.22	0.11	0.93	-0.55	0.58	0.44	-0.38	–	–	–
NC(=O)c1cnccn1 [Pyrazinamide]	12.6 ± 0.23	-0.04	0.41	-1.21	0.31	-0.13	-0.55	-0.29	1.23	-0.42	-0.7	0.08	-0.08	1.27	-0.45	–
CN(C)CCC[C@@]1(c2ccc(F)cc2)OCc2cc(C#N)ccc21 [Escitalopram Oxalate]	12.4 ± 0.18	1.15	0.05	0.5	-0.08	0.48	-0.98	-0.95	-0.53	-0.1	-0.25	-0.36	–	-0.79	-0.42	0.18
CC(=O)[O-].[K+] [Potassium acetate]	12.5 ± 0.15	–	-0.39	-0.45	-0.01	-0.98	-0.29	0.19	-0.51	0.08	-0.71	-0.43	-0.06	-0.46	-0.01	-0.44
C[C@@H](O)[C@H]1C(=O)N2C(C(=O)O)=C(S[C@@H]3CN[C@H](C(=O)N(C)C)C3)[C@H](C)[C@H]12 [Meropenem Trihydrate]	12.6 ± 0.27	–	0.89	0.38	0.63	–	1.13	-0.59	-0.82	0.55	0.91	-0.48	-0.3	-0.82	1.09	-0.25
CC1(C)S[C@@H]2[C@H](NC(=O)C(c3ccccc3)S(=O)(=O)O)C(=O)N2[C@H]1C(=O)O (stereo partly specified) [Sulbenicillin Sodium]	12.35 ± 0.08	-0.72	0.41	-0.32	1.06	-0.34	–	0.51	–	–	0.86	0.43	–	1.09	1.2	1.16
COc1c(N2CCNC(C)C2)c(F)cc2c(=O)c(C(=O)O)cn(C3CC3)c12 (stereo unspecified) [Gatifloxacin]	12.4 ± 0.17	–	-0.13	-0.51	0.36	-0.79	–	–	0.32	-0.93	-0.36	0.51	-0.33	0.81	-0.44	-0.38
O=C(O)CCC(=O)c1ccc(-c2ccccc2)cc1 [Fenbufen]	12.8 ± 0.18	-0.31	0.67	0.14	1.1	0.1	-0.02	–	-0.92	0.57	-0.12	0.23	-0.23	0.32	0.71	0.69
CN(C)CCc1c[nH]c2ccc(Cn3cncn3)cc12 [Rizatriptan Benzoate]	12.63 ± 0.099	0.05	-0.1	0.9	0.31	1.18	0.65	-0.96	–	0.75	0.78	-0.59	-0.44	-0.69	0.25	–
CCn1cc(C(=O)O)c(=O)c2cc(F)c(N3CCNCC3)cc21 [Norfloxacin]	12.3 ± 0.21	0.05	0.77	-0.15	-0.24	0.65	0.41	-0.03	-0.54	0.28	-0.16	0.46	-0.23	-0.7	0.31	-0.9
CCC[S+]([O-])c1ccc2[nH]c(NC(=O)OC)nc2c1 (stereo unspecified) [Albendazole Oxide]	12.4 ± 0.35	0.33	-0.33	-0.98	-0.51	-0.25	–	-0.21	0.18	-0.18	-0.31	0.36	-0.65	0.49	-0.72	-1.11
CCN(Cc1ccncc1)C(=O)C(CO)c1ccccc1 (stereo unspecified) [Tropicamide]	12.48 ± 0.099	-0.08	-0.16	0.34	0.14	0.83	-0.12	–	0.23	0.16	0.42	0.16	–	0.43	-0.6	0.01
CCN(CC)CCOc1ccc2c(c1)C(=O)c1cc(OCCN(CC)CC)ccc1-2 [Tilorone dihydrochloride]	12.3 ± 0.13	–	-1.12	-0.72	-0.27	-0.86	-1.02	0.05	-0.31	-0.65	-0.23	-0.66	-0.39	0.24	0.18	–
CCN(CC)C(=O)N1CCN(C)CC1 [Diethylcarbamazine citrate]	12.6 ± 0.14	0.16	-0.11	-0.21	0.3	-0.13	-0.19	-0.43	0.18	-1.04	-0.06	0.13	-0.5	0.67	-0.57	-0.66
CC1(C)S[C@@H]2[C@H](NC(=O)[C@H](N)c3ccc(O)cc3)C(=O)N2[C@H]1C(=O)O [Amoxicillin trihydrate]	12.19 ± 0.082	–	0.05	0.15	0.61	0.15	-0.15	0.31	0.19	-0.69	0.3	-0.08	0.38	0.03	-0.05	-0.21

From the supplement of paper PMC8975748
